In PubChem BioAssay:

Experiment: Her2 expression decrease, cell viability multiplex – SKBR3 breast tumor cells, AlphaScreen, ATP viability, primary screen (AID 461);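 further: percent of carrier control wells set as 100% viability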
Details: SKBR3 Her2 protein level, 18-24 h, measured here: SKBR3 viability, ATP luminescence, at 10 µM

| Structure (SMILES) | viability [%] |
| --- | --- |
| CCOC(=O)N1CCN(Cc2nc3c(c(=O)n(C)c(=O)n3C)n2Cc2ccccc2)CC1 | 104 |
| COCCCNC(=O)Cn1cc2c(n1)CCC(C)C2 (stereo not drawn) | 112 |
| C=CCc1ccccc1OCCCCN1CCCC1 | 70.5 |
| COc1ccc(OCC(=O)N2CC3(C)CC2CC(C)(C)C3)cc1 (stereo not drawn) | 96 |
| O=C1c2ccccc2C(Nc2ccc(-c3nc4ccccc4[nH]3)cc2)N1Cc1ccco1 (stereo not drawn) | 90.5 |
| CCCNc1nc(N2CCOCC2)nc(N2CCOCC2)n1 | 97.5 |
| COCCn1c(SCC(=O)Nc2ccc3c(c2)OCCO3)nc2c(c1=O)SC(C)C2 (stereo not drawn) | 95 |
| COc1ccc(NC(=O)C2CCCN2S(=O)(=O)c2cccc3cccnc23)c(OC)c1 (stereo not drawn) | 96 |
| CCOC(=O)Cn1ncc(-c2ccccc2)c1N | 101 |
| O=C(O)C1CC(=O)N(CCOc2ccccc2)C1 (stereo not drawn) | 105 |
| Cc1ccc(-n2c3c(cc(C(=O)NCCCN4CCOCC4)c2=O)C(=O)CC(C)(C)C3)cc1 | 109 |
| CCOC(=O)C1CCN(Cc2ccc(OC)c(C)c2OC)CC1 | 88.5 |
| COc1ccc(C(C)N2CC34C=CC(O3)C(C(=O)OCC(C)C)C4C2=O)cc1 (stereo not drawn) | 103 |
| Cc1c(NC(=O)C2CCCCN2S(=O)(=O)c2ccc(Cl)cc2)c(=O)n(-c2ccccc2)n1C (stereo not drawn) | 112 |
| CC(C)(NC(=O)N1CCCC1)c1cccc(C(C)(C)NC(=O)N2CCCC2)c1 | 98 |
| CC(C)NC(=O)c1ccc2c(c1)nnn2C | 94 |
| Cc1ccc(C(=O)CC2(O)C(=O)N(C)c3ccc(Br)cc32)c(C)c1 (stereo not drawn) | 85 |
| Cc1ccc(NC(=O)CN(c2ccc3c(c2)OCO3)S(=O)(=O)c2c(C)n[nH]c2C)cc1 | 92 |
